aSyn yeast inh = qHTS of alpha-syn Inhibitors; Yeast expressing alpha-synuclein, growth rescue, BacTiter-Glo, 24 h; Potency, µM (doses to about 46.1 µM), without a hit: at the highest dose growth rescue (activation), hits mostly activators; 370,000 compounds, 0.14% hits; note: % of control where 0% means no effect; nearly all actives have a fitted effect of over 65% in size
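Readout is rescue of growth in alpha-synuclein-expressing yeast, so inhibitors of toxicity appear as activators. Growth after 24 hr at 30 deg C in galactose medium is quantified by luminescence.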
PTAP TSG101 blk = qHTS Assay for Iinhibitors of HIV-1 Budding by Blocking the Interaction of PTAP/TSG101. 340,000 tested, under 10 active. Fluorescence polarization, FITC-PTAP peptide / Tsg101 binding. AID 493005, 2010. Potency, µM (titrated, usually from 115 µM), for the others: at the top dose activity change, negative = inhibition, actives largely listed as inhibitors; active = well fitted inhibition curve with a large enough effect in the main read-out, with a control signal flat, not every such curve was filed as active; inconclusive = small, poorly fitted or top-dose-only effect, or effect the other way, or a change in a side signal; inactive = no such curve, though single readings can be large or run the other way; note: % of control where 0% means no effect
Target sequence (Q99816 whole entry, looked up): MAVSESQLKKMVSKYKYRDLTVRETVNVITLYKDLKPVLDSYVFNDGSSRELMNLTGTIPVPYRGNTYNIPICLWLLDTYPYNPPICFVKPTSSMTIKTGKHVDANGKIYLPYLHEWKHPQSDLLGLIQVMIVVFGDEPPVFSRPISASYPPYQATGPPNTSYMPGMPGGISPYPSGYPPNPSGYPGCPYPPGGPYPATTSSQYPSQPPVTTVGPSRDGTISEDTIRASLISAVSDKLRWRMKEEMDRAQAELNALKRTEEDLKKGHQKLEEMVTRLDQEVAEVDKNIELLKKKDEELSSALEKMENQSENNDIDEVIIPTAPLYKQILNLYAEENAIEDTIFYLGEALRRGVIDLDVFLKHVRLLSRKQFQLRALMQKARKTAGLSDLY
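Fluorescence polarization binding of Tsg101 binding domain (10 uM final) to FITC-labeled PTAP peptide (50 nM final) in HEPES pH 7.5 buffer with NaCl, Tween 20, EDTA, TCEP. Compounds added before peptide; binding 20 min at RT.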
Abeta rescue = qHTS for compounds that reverse cellular toxicity of Amyloid beta (A-beta) peptide in yeast: Primary Screen | 410,000 compounds, 0.063% hits | yeast expressing A-beta42, growth rescue, OD600, 48 h; response scale: 0% DMSO, 100% iron-clioquinol control | AID 1347071, 2019 | Potency, µM (doses to about 46.1 µM), actives largely listed as activators; note: nearly all actives have a fitted effect of over 55% in size
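Growth rescue measured by 600 nm absorbance after 48 h yeast culture at 30 C with compound. Values normalized between DMSO and an equimolar ferric chloride plus clioquinol control.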
TDP43 rescue = qHTS of TDP-43 Inhibitors. TDP-43 expressing yeast growth rescue, BacTiter-Glo, 24 h. Potency, µM (titrated, usually from 46.1 µM), without a hit: at the top dose growth rescue (activation), actives largely listed as activators. 410,000 compounds, 1.8% hits; note: % of control where 0% means no effect; nearly all actives have a fitted effect of over 50% in size
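Yeast expressing TDP-43 (pregrown in raffinose, seeded at OD600=0.02 in galactose medium) exposed to compounds 24 hr at 30 deg C. Growth read by BacTiter-Glo luminescence; rescue of toxicity appears as increased signal.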
FUS yeast rescue = qHTS for Suppressors of FUS Proteinopathy: Primary screen using FUS-linked yeast assay; S. cerevisiae FUS-expressing, growth rescue, OD600, 24 h; Potency, µM (top dose mostly 76.6 µM), actives largely listed as activators; 390,000 compounds, 0.24% hits; AID 1347120, 2019;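 note: plate controls were DMSO vehicle for no effect and reference control for full effect; nearly all actives have a fitted effect of over 55% in size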
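Yeast FUS proteinopathy model; galactose-induced FUS (2%), starting OD 0.005. Cpds in dilution series, 24hr, 30C, 99% humidity. Abs 600 nm growth. Pos ctrl CP55940 (top 92uM final); neg ctrl DMSO.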
Active calls of the source: *; i = inactive; ? = inconclusive; / = not tested or not shown. This is a sample that favours compounds with a hit; in the whole collection about 2.1% have one here. Unless noted, calls come from the whole dose curve; as a rule, active = well fitted curve in the direction sought with a large enough effect; inconclusive = small, poorly fitted or top-dose-only effect, or another doubt; inactive = no such curve, though single readings can be large; an effect the other way counts as inactive or inconclusive. Potency is the fitted concentration of half-maximal effect.

SMILES | aSyn yeast inh | PTAP TSG101 blk | Abeta rescue | TDP43 rescue | FUS yeast rescue
Fc1ccc(-c2nc3c4ccccc4ccn3c2Cc2cccc(Cl)c2)cc1 | 17.5% | / | i | 14.1µM* | i
CC1=CC2=NC(=O)/C(=C\c3cccn3CCOc3ccccc3C)C(=N)N2O1 | 11.6% | -0.2% | ? | 20µM* | ?
O=C(NCC1(c2ccccc2)CCCC1)C(=O)NCC1(c2ccccc2)CCCC1 | -7.6% | -1.3% | i | -3.8% | /
O=C1c2ccccc2C(=O)N1CCc1c(-c2[nH]c3ccccc3c2CCN2C(=O)c3ccccc3C2=O)[nH]c2ccccc12 | 0.3% | 4.0% | i | 19.7% | i
CN(C)Cc1csc(Nc2ccc(C(F)(F)F)cn2)n1 | -7.6% | / | i | 6.4% | i
CCc1c(-c2cccc(OC)c2)ncn1Cc1cccc(-c2ccccc2)c1 | -36.8% | / | i | 2.4% | ?
Cc1ccc(Cn2c(C(=O)O)c(CNCc3ccccc3Cl)c3ccc(C)cc32)cc1 | / | / | i | 10.7% | i
O=C(COc1ccc(-c2nnco2)cc1)NC1CCCc2ccccc21 (configuration not stated) | 1.3% | -3.0% | i | 20µM* | i
CC1(C(=O)Nc2cccc3ccccc23)CCN1C(=O)Cc1ccc(Cl)cc1Cl (configuration not stated) | ? | / | i | 35.5µM* | ?
CC(=O)Nc1ccc(S(=O)(=O)N2CCN(S(=O)(=O)c3ccccc3)CC2)cc1 | 1.4% | -2.9% | i | 5.9% | i
O=C(CSCc1ccccc1Cl)N/N=C/c1ccco1 | -8.6% | -8.7% | i | 12.6µM* | i
Cc1cc2n(n1)C(c1ccsc1)Nc1ccccc1-2 (configuration not stated) | -20.0% | -1.2% | i | 8.91µM* | i
COc1cccc(Cn2cc(COC(=O)N(C)Cc3ccccc3)nn2)c1 | / | / | / | / | i
CCOC(=O)c1c(-c2ccccc2)oc2ccc(NS(=O)(=O)c3ccc(C)cc3)cc12 | / | / | i | 5.8% | ?
CC(C)c1cc(N2CCN(C(=O)c3ccco3)CC2)n2c(nc3ccccc32)c1C#N | -0.3% | -5.7% | i | 7.7% | i
CC(=O)Oc1c(Cl)c(N2CCOCC2)c(OC(C)=O)c2ccccc12 | -0.9% | -5.1% | i | 10µM* | i
CC(NC(=O)c1ccc2c(c1)N(Cc1ccc(Cl)cc1)C(=O)c1ccccc1S2=O)c1ccccc1 (configuration not stated) | / | / | i | -6.4% | 25.1µM*
Cc1cc(Cl)ccc1OCC(=O)NNC(=O)C1CCN(c2ncnc3sc(C)c(C)c23)CC1 | 0.8% | 4.4% | i | 22.4µM* | ?
COc1cccc(-c2csc(N3CCN(C(=O)Nc4ccc(Cl)cc4)CC3)n2)c1 | -23.7% | 4.9% | i | 11.2µM* | i
CCOC(=O)c1c(C)[nH]c(C(=O)/C(C#N)=C/c2ccc(OCC)cc2)c1C | -8.2% | -3.5% | i | 15.8µM* | /
C=C1NN(C(C)C(=O)O)C(=O)N1c1ccc(OCc2ccccc2)cc1 (configuration not stated) | -1.4% | / | / | / | /
CC1(C(=O)NS(=O)(=O)c2ccc(Cl)cc2)CCN1C(=O)Cc1cccc2ccccc12 (configuration not stated) | 0.5% | / | i | 2.9% | i
COc1ccc(-c2nc(C)c(CCNS(=O)(=O)c3ccc(F)cc3)s2)cc1OC | 6.5% | / | i | ? | i
COc1ccc(NC(=O)/C=C\C(=O)N(c2ccc(C(C)C)cc2)C(C(=O)NCc2ccco2)c2ccc(C)cc2)cc1 (configuration not stated) | / | / | i | 20.0% | 4.47µM*
O=C(Nc1ccc(F)cc1F)C1CCCN(c2ncnc3c2nc2n3CCCCC2)C1 (configuration not stated) | -0.2% | -1.8% | i | ? | i
SMILES | aSyn yeast inh | PTAP TSG101 blk | Abeta rescue | TDP43 rescue | FUS yeast rescue
Nc1cc(Cl)ccc1CN1C(=O)c2ccccc2C1=O | -18.7% | / | i | 18.8% | i
Cc1ccc(Nc2ncc(C(=O)N3CCN(c4ccc(F)cc4)CC3)c3ccccc23)cc1Cl | / | / | i | 12.6µM* | i
COc1ccc(CCNC(=O)Cn2c(=O)n(-c3cc(OC)c(OC)c(OC)c3)c(=O)c3ccccc32)cc1OC | / | / | i | 12.7% | i
O=C(Nc1ncc2c(n1)-c1ccccc1CC2)c1ccccc1 | -0.9% | -6.1% | i | 12.6µM* | i
Cc1ccc(NC(=O)CC2C(=O)OCC3CCCCN32)cc1Cl (configuration not stated) | -7.9% | -3.1% | i | 4.4% | i
Cc1cccc(OCc2nc(C#N)c(NCc3ccccc3Cl)o2)c1 | / | / | i | 28.2µM* | i
Cc1cccc(Cn2c(-c3cccc(Br)c3)nc3ccccc32)c1 | / | / | i | 14.1µM* | i
CSc1nc(N2CCOCC2)c2ccccc2n1 | -7.1% | -3.6% | i | -13.0% | i
CC(=O)N1N=C(c2cccc(Cl)c2)OC1c1cccc([N+](=O)[O-])c1 (configuration not stated) | 2.9% | 1.1% | i | 15.8µM* | i
S=c1[nH]nc(-c2cc3c(s2)-c2ccccc2CC3)o1 | -7.2% | -12.3% | i | 14.1µM* | i
CC(C)=N/N=C1/NC(=O)C(c2ccc(Cl)cc2)S1 (configuration not stated) | 1.9% | -7.8% | ? | 20µM* | /
CCOC(=O)c1cnc(Nc2ccccc2)nc1C(F)(F)F | -0.2% | -4.4% | i | 17.8µM* | i
CCOC(=O)c1cc(C)n(CC2CCC(C(=O)Nc3ccc(C(C)=O)cc3)CC2)c1C (configuration not stated) | / | / | i | 23.2% | i
Cc1cc(C)c(NC(=O)c2cc3c(=O)n4ccccc4nc3n2C)c(C)c1 | / | / | i | 35.5µM* | i
Cc1ccc(NC(=O)C(Cc2ccccc2)n2cccc2)cc1C (configuration not stated) | / | / | i | 18.3% | i
COc1cc2c(NC3CCN(C(C)C)CC3)nc(N3CCCN(C)CC3)nc2cc1OCCCN(C)C | -1.0% | / | / | / | /
CCCNC(=O)c1ccc(-c2nc(CS(=O)(=O)c3ccc(C)cc3)c(C)o2)cc1 | / | / | i | 20.1% | i
Cc1c(CCC(=O)N2CCC[C@H]2C(=O)O)c(=O)oc2cc3oc4c(c3cc12)CCCC4 | 11.7% | 1.4% | i | 20µM* | ?
CCSc1nnc(NC(=O)c2ccccc2)s1 | 0.7% | -2.8% | i | 19.4% | i
COc1cc(NC(=O)Cn2nc3c(cc2=O)CC(C)CC3)cc(OC)c1OC (configuration not stated) | / | / | i | 16.5% | i

Screening data (PubChem)
